Results reported in PMC4336329 (PLoS ONE, 2015).
Out of some 310,000 compounds screened, about 2,200 (0.71%) showed an effect of 50% or more. Effects have a minus sign here. The list comes from a sample in which strong results are over-represented; it also holds similar structures and randomly drawn compounds.

biological target: human ether-à-go-go-related gene (hERG) potassium channel (human, UniProt Q12809); assay: primary screen, population patch clamp on CHO cells stably expressing hERG; higher = less effect of the substance
Sequence (Q12809 whole entry, looked up): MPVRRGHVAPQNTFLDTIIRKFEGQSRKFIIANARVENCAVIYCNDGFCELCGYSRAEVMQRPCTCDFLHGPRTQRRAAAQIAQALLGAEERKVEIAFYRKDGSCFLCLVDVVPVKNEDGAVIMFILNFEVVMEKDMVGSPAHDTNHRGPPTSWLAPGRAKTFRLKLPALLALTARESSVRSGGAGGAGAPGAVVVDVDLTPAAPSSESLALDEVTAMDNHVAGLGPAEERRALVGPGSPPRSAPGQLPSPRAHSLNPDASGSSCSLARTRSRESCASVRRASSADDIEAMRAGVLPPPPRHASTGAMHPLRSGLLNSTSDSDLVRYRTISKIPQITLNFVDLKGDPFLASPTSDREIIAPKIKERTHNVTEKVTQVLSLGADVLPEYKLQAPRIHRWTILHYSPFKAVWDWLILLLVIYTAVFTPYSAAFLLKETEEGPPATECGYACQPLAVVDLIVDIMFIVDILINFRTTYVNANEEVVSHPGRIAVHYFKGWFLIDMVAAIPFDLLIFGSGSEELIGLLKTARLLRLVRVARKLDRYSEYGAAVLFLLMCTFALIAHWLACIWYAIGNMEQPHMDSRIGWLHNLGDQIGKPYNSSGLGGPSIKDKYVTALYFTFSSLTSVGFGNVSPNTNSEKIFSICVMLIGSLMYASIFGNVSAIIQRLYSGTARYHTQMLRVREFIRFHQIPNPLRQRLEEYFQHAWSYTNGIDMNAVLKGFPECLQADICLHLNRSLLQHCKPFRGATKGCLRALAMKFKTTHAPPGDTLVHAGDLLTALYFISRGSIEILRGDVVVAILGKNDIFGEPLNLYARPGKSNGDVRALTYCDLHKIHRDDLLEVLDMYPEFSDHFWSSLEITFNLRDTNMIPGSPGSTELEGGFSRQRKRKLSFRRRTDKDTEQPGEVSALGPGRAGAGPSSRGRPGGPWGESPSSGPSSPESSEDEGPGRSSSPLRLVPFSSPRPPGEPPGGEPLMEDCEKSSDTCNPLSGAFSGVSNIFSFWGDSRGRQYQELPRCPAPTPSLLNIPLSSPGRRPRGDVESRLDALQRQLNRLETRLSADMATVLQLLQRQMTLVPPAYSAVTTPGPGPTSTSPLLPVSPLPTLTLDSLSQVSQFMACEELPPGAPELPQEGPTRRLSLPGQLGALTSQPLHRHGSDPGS

SMILES | hERG current change (%, negative = inhibition) at 1uM [%]
Cc1ccc(CS(=O)(=O)c2ncn[nH]2)cc1 | 21
COc1ccc(N(C(=O)Cc2cccs2)C(C(=O)NC2CCCCC2)c2cccn2C)cc1 (centres unmarked) | 9.18
CCOC(=O)N1CCN(C(=O)C2CCN(C(=O)c3ccc([N+](=O)[O-])cc3)CC2)CC1 | -26.9
CC1C(=O)NC(=O)C1c1ccccc1 (centres unmarked) | 13.3
Cc1ccc(C)c(NC(=O)C2CC(O)CN2C(=O)OCc2ccccc2)c1 (centres unmarked) | 2.34
CC(=O)c1ccc(NC(=O)COC(=O)c2c[nH]c3ccccc23)cc1 | 14.4
CN(C)C(=O)Oc1ccc(OC(=O)c2ccccc2)cc1 | 10.4
CCCCc1cc(=O)oc2c(C)c(OCC(=O)NCCN3CCOCC3)ccc12 | -77.1
CCOc1ccc(/C(O)=C2/C(=O)C(=O)N(CCCN3CCOCC3)C2c2ccc(F)cc2)cc1C (centres unmarked) | 16.5
COc1ccc(Cl)cc1C(=O)Nc1ccc2nc3n(c(=O)c2c1)CCCC3 | -51.8
O=C(COC(=O)c1ncc(Cl)c(Cl)c1Cl)NC1CCS(=O)(=O)C1 (centres unmarked) | -1.03
COc1ccc(CCN2C(=O)CSC2=S)cc1OC | 11.5
CCCOc1ccc(C2=CSC3=NCCN23)cc1[N+](=O)[O-] | -68.4
Cc1ccc(S(=O)(=O)N(CC(=O)NCc2cccnc2)c2ccc(F)cc2)cc1 | -38.1
O=C1CC(N2CCN(C/C=C/c3ccccc3)CC2)C(=O)N1Cc1cccs1 (centres unmarked) | -50.8
CCOC(=O)c1sc2nc(C)nc(NCc3ccccc3)c2c1C | 16.7
COC(=O)c1sccc1-n1cccc1C(=O)N1CCOCC1 | -11.6
COc1cc(CN2CCC(Cc3ccccc3)CC2)cc(OC)c1OC.O=C(O)C(=O)O | -12
CCOc1ccc(NC(=O)c2c3c(nc4ccccc24)CCC3)cc1 | 10.9
Cc1ccccc1C(=O)N1CCC(C(=O)Nc2ccc(C)c(S(=O)(=O)N3CCCCC3)c2)CC1 | 2.28
CCOC(=O)c1cc2c(=O)n3ccccc3nc2n(CCCOC)c1=NC(C)=O | -15.6
Cc1occc1-c1nnc(SCC(=O)NC2CCCC2)n1C | 13.5

SMILES | hERG current change (%, negative = inhibition) at 1uM [%]
CC(C)(C)c1ccc(S(=O)(=O)N2CCC(c3nc4ccc(Cl)cc4[nH]3)CC2)cc1 | 7.6
NC(=O)c1nsc(C(=O)N(CC(=O)NCc2ccco2)c2ccccc2F)c1N | 1.03
COc1cccc(-c2c(C#N)c(N)nc3c2c(C)nn3-c2ccccc2)c1O | 1.84
Cc1ccc(C(=O)Nc2nc3nc(-c4ccccc4)cc(=O)n3[nH]2)cc1 | 14.5
Cc1ccc(S(=O)(=O)NCC2CCC(C(=O)NCCCN3CCCC3=O)CC2)cc1 (centres unmarked) | 11.2
O=C(COC(=O)Cc1ccsc1)Nc1cccc(Cl)c1 | 0.601
Cc1sc2nc(CN3CCCCC3)nc(Nc3ccc4c(c3)OCCO4)c2c1C | -89.2
CCC(=O)N(CC)c1nc(-c2cc(OC)ccc2OC)cs1 | 12.9
COc1ccc(CN2CCC(n3nccc3NC(=O)CCOc3ccccc3)CC2)cc1C | -16.2
CCN(CC)CCCN(C(=O)c1ccco1)c1nc(-c2ccc(C)cc2)cs1.Cl | -90.2
CN(C)C1(CNC(=O)Nc2ccc(Cl)c(Cl)c2)CCCCC1 | 3.77
O=C(O)C(=O)O.O=C(c1ccc([N+](=O)[O-])cc1)N1CCN(Cc2ccccc2[N+](=O)[O-])CC1 | -70.1
Cc1ccc(N(CC(O)CN2CCOCC2)S(=O)(=O)c2ccc3ccccc3c2)cc1 (centres unmarked) | -55.6
Cl.OCCN1C2=NCCCN2c2ccccc21 | 10.3
COc1ccccc1Nc1nc(N)nc(CN2CCOCC2)n1 | 14.7
O=C(COC(=O)c1ccc[nH]c1=O)Nc1ccc2c(c1)OC(F)(F)O2 | 9.4
O=C(c1ccco1)N1CCN(c2ccnc3cc(Cl)ccc23)CC1 | -63.6
O=C(c1cc([N+](=O)[O-])ccc1N1CCCCC1)N1CCc2ccccc21 | 8.63
CCOc1ccc(NC(=O)C(=O)NCCN2CCN(C(=O)c3ccc(C)cc3)CC2)cc1 | -65.5
CSc1ccc(CN2CCC(n3nccc3NC(=O)c3ccccc3C)CC2)cc1 | -83.8
Cc1c(NC(=O)C(C)Oc2ccc(Br)cc2Cl)c(=O)n(-c2ccccc2)n1C (centres unmarked) | -1.81
O=c1[nH]c(CN2CCN(C/C=C/c3ccccc3)CC2)nc2ccccc12 | -52.6

SMILES | hERG current change (%, negative = inhibition) at 1uM [%]
CCOc1ccc(CN2CCN(Cc3c[nH]c4ccccc34)CC2)cc1.O=C(O)C(=O)O | -85.8
CC[n+]1ccc(C(=O)NCc2ccccc2)cc1.[Cl-] | 12.3
COc1ccc2[nH]cc(C(O)CN3CCC(C(N)=O)CC3)c2c1 (centres unmarked) | 11.1
Cc1ccc(C(=O)c2c3ccc([N+](=O)[O-])cc3[n+]([O-])n2CCC[NH3+])cc1.O=C([O-])C(F)(F)F | -14.7
CCCCN(C(=O)c1cc(OC)c(OC)c(OC)c1)C1=CC2CCC(C1)N2C.Cl (centres unmarked) | 8.68
CC(C)(C)c1ccc(-n2ncc3c2CCCC3NC(=O)c2csnn2)cc1 (centres unmarked) | 9.11
CCN(CC)CCn1c(SCC(=O)NCc2ccco2)nc2c(sc3ccccc32)c1=O | -50.4
COc1ccc(-c2cc(C3CCN(Cc4ccc([N+](=O)[O-])cc4)CC3)[nH]n2)cc1 | -44.3
CC1(c2cnc(Nc3ccccc3)s2)CCC(=O)O1 (centres unmarked) | 11.7
O=C(COC(=O)c1ccc2ncsc2c1)Nc1cc([N+](=O)[O-])ccc1Cl | 7.27
COc1ccccc1N(CC(O)CN1CCCCC1)S(=O)(=O)c1ccc(C)cc1 (centres unmarked) | 2.61
Cc1cc2c(cc1C)[n+](C)cn2CC(O)COCC1CC=CCC1.[I-] (centres unmarked) | 11
Nc1[nH]c(N=NC(=O)c2ccccc2O)c2ccccc12 | -57.5
CN(c1ccc(O)cc1)c1nc(O)c(C2=c3ccccc3=NC2=O)s1 | 8.57
O=[N+]([O-])c1cccc(C(=NCc2ccccc2)NO)c1 | 15.5
Cc1ccccc1C(=O)Nc1ccnn1C1CCN(CC2CC=CCC2)CC1 (centres unmarked) | -33.5
O=C(c1ccc(CNc2c(N3CCCC3)c(=O)c2=O)cc1)N1CCc2ccccc2C1 | -3.76
COc1ccccc1N1CCN(CCCCCCOc2ccc(F)cc2)CC1 | -7.53
CN(C(=O)c1ccc(Cl)cc1)C1=CCCCC1CCC#N (centres unmarked) | 0.644
COc1ccc(OCC(=O)N2CCN(C(=O)COc3ccc(Br)cc3)CC2)cc1 | -56.9
Fc1ccc(Cn2nnnc2C(c2cccs2)N2CCCCCC2)cc1 (centres unmarked) | 0.84
CC(C(=O)Nc1cccc([N+](=O)[O-])c1)N1CCN(C/C=C/c2ccccc2)CC1 (centres unmarked) | -74.2

SMILES | hERG current change (%, negative = inhibition) at 1uM [%]
O=C(CN1CCN(c2ccc(F)cc2)CC1)Nc1ccc2c(c1)OCCO2 | 14.1
Cc1c(N=C/C=C2\N(C)c3ccccc3C2(C)C)c(=O)n(-c2ccccc2)n1C | -15.5
Nc1ccccc1C(=O)NCc1ccccc1 | 1.59
COC(=O)c1sc(Nc2ccccc2)nc1C | 13.5
COc1ccc(CN2[C@@H](CC(C)=O)c3ccc(/C=C/C(C)=O)cc3S2(=O)=O)cc1 | -0.639
COc1ccc(F)cc1C(=O)C1CCCN(Cc2ccc(Oc3ncccn3)cc2)C1 (centres unmarked) | -34.8
CCOC(=O)C1(CC2CC2)CCN(Cc2cn[nH]c2-c2ccccc2)CC1 | -65.5
O=C(c1ccco1)N1CCN(c2cccc(Cl)c2)CC1 | 9.98
Cc1cc2oc(=O)cc(CN3CCN(S(=O)(=O)/C=C/c4ccccc4)CC3)c2cc1C | 14.5
C=CCn1c(O)c(C(C)=NCCN2CCN(C(=S)NC)CC2)c(=O)[nH]c1=O | 4.36
CCOC(=O)C1(Cc2ccc(Cl)cc2)CCN(Cc2cn(CC)nc2C)CC1 | -28.5
N#Cc1ccc(CN2CCN(C(=O)c3cccc(S(=O)(=O)N4CCCCCC4)c3)CC2)cc1 | -51.3
CN(C)c1ccc(/C=C/C(=O)c2ccccc2)cc1[N+](=O)[O-] | -0.74
O=C(COc1ccccc1)N1CCN(S(=O)(=O)c2cccs2)CC1 | -7.49
O=C(c1cc2ccccc2[nH]1)N(Cc1cccnc1)CC1CCCN(C2CCCCC2)C1 (centres unmarked) | -49.6
COC(=O)c1cn(NC(=O)C2CCCO2)c(=O)c2ccccc12 (centres unmarked) | 14.6
CC(C)(C)OC(=O)NCCCCCc1nnc(SCc2ccc(F)cc2)o1 | 3.71
Cl.Fc1ccccc1CNCCC(Cc1ccccc1)c1ccc2c(c1)OCO2 (centres unmarked) | 10.8
Cc1ccc(-c2ccc(/C=C3\SC(N4CCOCC4)=NC3=O)o2)cc1 | -54.6
COc1ccccc1C(=O)NNC(=O)C12CC3CC(CC(C3)C1)C2 | 12.4
